Laboratory results taken from PubChem BioAssay.
A number with no mark means an inactive call. Where a call stands in place of a potency, no number is given. For some assays here: Potency and affinity values are given separately. The source made the active and inactive calls. Unless noted, no rule for the calls is given here.

Legend:
[1] = antimalarial activity against Dd2 strain (AID 2302;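 active = growth inhibition above 50% at the single 2 µM test dose, taken to imply half-maximal potency below 2 µM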); details: P. falciparum Dd2 in RBCs, LDH growth readout, 72 h; at 2 µM; hits give high values
[2] = human hepatoma cell viability loss – ATP luminescence, cytotoxicity control for P. falciparum antimalarial project, primary screen (AID 2303;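 active = inhibition above 50%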); details: HepG2 viability, 24-48 h, at 10 µM, hits give high values
[3] = target: L-lactate dehydrogenase (Plasmodium falciparum (isolate CDC / Honduras)) (UniProt Q27743); assay: PfLDH activity inhibition – cell lysate, 3D7 strain, counter-screen for P. falciparum growth inhibition project (AID 2304); details: P. falciparum 3D7 crude extract, LDH APAD/NBT absorbance; at 2 µM; hits give high values
[4] = inhibition of 3D7 malaria parasite growth – strain 3D7 (AID 2306); details: P. falciparum 3D7 erythrocytic growth, LDH absorbance, 72 h; at 2 µM; hits give high values
[5] = target: Calcium-dependent protein kinase 1 (Plasmodium falciparum (isolate 3D7)) (UniProt P62344); assay: PfCDPK1 kinase inhibitors, biochemical, TCAMS library (AID 1159585; cut-off not given, nearly all actives have IC50 up to about 0.98 µM;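 also: inhibitors leave more ATP so luminescence rises with inhibition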); details: recombinant PfCDPK1, Kinase-Glo ATP depletion luminescence
[6] = target: Plasmodium falciparum protein kinase 6 (PK6, PF3D7_1337100) (UniProt Q8IDW1); assay: PfPK6 kinase inhibitors, biochemical, TCAMS library (AID 1159586); details: recombinant PfPK6, Kinase-Glo ATP depletion luminescence
[7] = target: Protein kinase 7 (PK7), Plasmodium falciparum 3D7 (PF3D7_0213400) (UniProt Q7YTF7); assay: inhibition of Plasmodium PK7 catalytic activity – biochemical, TCAMS antimalarial set, Kinase-Glo luminescence (AID 1159587); details: recombinant PfPK7, Kinase-Glo ATP depletion luminescence
[8] = target: Calcium-dependent protein kinase 4 (Plasmodium falciparum (isolate 3D7)) (UniProt Q8IBS5); assay: PfCDPK4 kinase inhibitors, biochemical, TCAMS library (AID 1159588; cut-off not given, nearly all actives have IC50 up to about 0.91 µM); details: recombinant PfCDPK4, Kinase-Glo ATP depletion luminescence
Chain of Calcium-dependent protein kinase 4 (Plasmodium falciparum (isolate 3D7)) (Q8IBS5 whole entry, looked up): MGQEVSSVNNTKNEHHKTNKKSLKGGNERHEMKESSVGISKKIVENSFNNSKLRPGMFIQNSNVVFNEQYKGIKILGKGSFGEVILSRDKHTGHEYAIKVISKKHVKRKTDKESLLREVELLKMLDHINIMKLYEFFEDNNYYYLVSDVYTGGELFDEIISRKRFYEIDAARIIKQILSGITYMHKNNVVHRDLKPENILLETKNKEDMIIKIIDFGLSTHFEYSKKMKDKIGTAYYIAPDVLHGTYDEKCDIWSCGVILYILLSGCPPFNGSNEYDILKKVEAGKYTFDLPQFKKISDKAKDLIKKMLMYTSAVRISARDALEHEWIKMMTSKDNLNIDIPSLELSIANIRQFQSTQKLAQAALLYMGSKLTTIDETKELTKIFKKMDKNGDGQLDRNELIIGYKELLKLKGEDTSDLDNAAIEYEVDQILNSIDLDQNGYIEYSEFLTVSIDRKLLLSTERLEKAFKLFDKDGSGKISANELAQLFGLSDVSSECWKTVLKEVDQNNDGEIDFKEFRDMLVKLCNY

Chain of Calcium-dependent protein kinase 1 (Plasmodium falciparum (isolate 3D7)) (P62344 whole entry, looked up): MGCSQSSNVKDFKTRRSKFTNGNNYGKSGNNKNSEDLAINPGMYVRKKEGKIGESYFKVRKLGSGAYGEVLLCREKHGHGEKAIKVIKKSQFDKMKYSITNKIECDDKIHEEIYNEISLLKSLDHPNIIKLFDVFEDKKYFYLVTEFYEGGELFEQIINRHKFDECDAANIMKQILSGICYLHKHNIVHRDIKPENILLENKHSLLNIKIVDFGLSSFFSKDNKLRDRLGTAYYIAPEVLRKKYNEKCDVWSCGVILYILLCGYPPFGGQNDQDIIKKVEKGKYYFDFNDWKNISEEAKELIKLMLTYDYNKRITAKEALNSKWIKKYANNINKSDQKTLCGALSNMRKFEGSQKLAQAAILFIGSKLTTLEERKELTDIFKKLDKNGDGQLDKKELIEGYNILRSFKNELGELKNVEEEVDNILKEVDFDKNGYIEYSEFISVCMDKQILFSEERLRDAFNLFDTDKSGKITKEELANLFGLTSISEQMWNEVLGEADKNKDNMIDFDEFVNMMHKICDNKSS
Chain of Plasmodium falciparum protein kinase 6 (PK6, PF3D7_1337100) (Q8IDW1 1-305): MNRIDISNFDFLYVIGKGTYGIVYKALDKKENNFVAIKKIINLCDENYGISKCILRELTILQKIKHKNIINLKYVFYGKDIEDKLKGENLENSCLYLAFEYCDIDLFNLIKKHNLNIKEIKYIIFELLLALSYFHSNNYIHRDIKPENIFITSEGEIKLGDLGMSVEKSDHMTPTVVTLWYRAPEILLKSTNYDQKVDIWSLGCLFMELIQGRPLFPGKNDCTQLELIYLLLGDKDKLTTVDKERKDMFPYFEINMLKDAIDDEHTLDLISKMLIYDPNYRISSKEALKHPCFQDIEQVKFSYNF
Chain of L-lactate dehydrogenase (Plasmodium falciparum (isolate CDC / Honduras)) (Q27743 whole entry, looked up): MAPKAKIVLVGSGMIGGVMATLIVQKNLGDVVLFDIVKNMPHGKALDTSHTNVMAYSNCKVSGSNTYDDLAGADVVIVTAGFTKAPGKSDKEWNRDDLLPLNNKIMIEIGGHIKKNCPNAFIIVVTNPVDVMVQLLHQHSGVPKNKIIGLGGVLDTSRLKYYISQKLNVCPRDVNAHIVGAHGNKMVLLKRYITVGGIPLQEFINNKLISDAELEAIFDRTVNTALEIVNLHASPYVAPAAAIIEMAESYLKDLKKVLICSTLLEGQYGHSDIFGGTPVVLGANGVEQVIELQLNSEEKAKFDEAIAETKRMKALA
Chain of Protein kinase 7 (PK7), Plasmodium falciparum 3D7 (PF3D7_0213400) (Q7YTF7 1-343): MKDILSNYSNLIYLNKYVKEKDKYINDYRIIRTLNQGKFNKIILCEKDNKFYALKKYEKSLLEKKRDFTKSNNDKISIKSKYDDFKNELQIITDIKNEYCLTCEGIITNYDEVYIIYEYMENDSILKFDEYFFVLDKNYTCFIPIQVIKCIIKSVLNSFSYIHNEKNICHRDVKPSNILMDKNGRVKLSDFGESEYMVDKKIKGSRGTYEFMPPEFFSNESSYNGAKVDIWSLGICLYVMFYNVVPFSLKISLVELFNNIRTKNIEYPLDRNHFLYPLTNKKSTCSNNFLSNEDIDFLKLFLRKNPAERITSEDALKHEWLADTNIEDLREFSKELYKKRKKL

| Compound | growth inhibition [1] | inhibition [2] | inhibition [3] [%] | growth inhibition [4] | outcome [5] | outcome [6] | outcome [7] | outcome [8] |
| --- | --- | --- | --- | --- | --- | --- | --- | --- |
| CCSc1nc2sc3c(c2c(=O)n1-c1ccccc1)CCN(C)C3 | 71% (active) | 16% | -3 | 83% (active) | inactive | inactive | inactive | inactive |
| Cc1cccc2[nH]c(-c3ccc(-c4cccc(NC(=O)C(C)CN(C)C)c4)cc3)nc12 (stereo not given) | 61% (active) | 20% | 1 | 99% (active) | inactive | inactive | inactive | inactive |
| COc1ccc2cc(C(C)NC3CCN(c4cccc(NC(=O)c5ccncc5)c4)CC3)ccc2c1 (stereo not given) | 6% | 13% | -1 | 91% (active) | inactive | inactive | inactive | inactive |
| O=C(/C=C/c1ccc(Cl)c(Cl)c1)NCCCCCN1CCCN(C(=S)Nc2ccc(Cl)c(Cl)c2)CC1 | -3% | 16% | -3 | 96% (active) | inactive | inactive | inactive | inactive |
| CCNc1cc(C(=O)N[C@@H](Cc2ccccc2)[C@H](O)CNCCc2cccc(C(F)(F)F)c2)cc(N2CCCC2=O)c1 | 93% (active) | 7% | 1 | 96% (active) | inactive | inactive | inactive | inactive |
| Cc1cc(Nc2cccc(Cl)c2)nc2ccc(NC(=O)c3ccc(=O)[nH]c3)cc12 | 23% | 12% | 4 | 100% (active) | inactive | inactive | inactive | inactive |
| CC1CCCN(S(=O)(=O)c2cc(Br)cc3c2N(C(=O)C2CC2)CC3)C1 (stereo not given) | 70% (active) | -14% | -3 | 83% (active) | inactive | inactive | inactive | inactive |
| Cc1cc(C2CCN(CCCCNC(=O)c3ccc(NC(=O)c4ccc(Cl)cc4)cc3)CC2)c(C)cc1OC(C)C | 92% (active) | 22% | 7 | 100% (active) | inactive | inactive | inactive | inactive |
| O=C(NC(=O)c1ccccc1O)c1ccccc1O | 79% (active) | -5% | -2 | 97% (active) | inactive | inactive | inactive | inactive |
| COc1ccccc1C(C)NCC(=O)Nc1cccc(C(=O)Nc2cccc(C(F)(F)F)c2)c1 (stereo not given) | 39% | 34% | 5 | 91% (active) | inactive | inactive | inactive | inactive |
| N#Cc1cccc(NC(=O)Nc2cccc(-c3ccc(-c4nc5ccc(C(F)(F)F)cc5[nH]4)cc3)c2)c1 | 99% (active) | 54% (active) | -8 | 102% (active) | inactive | inactive | inactive | inactive |
| O=C(/C=C/c1ccc(Cl)c(Cl)c1)NCCCCCN1CCC(NC(=O)Nc2ccc3c(c2)OCO3)CC1 | 5% | 12% | 6 | 103% (active) | inactive | inactive | inactive | inactive |
| CCC[C@@H]([C@@H](CC(C)C)C(=O)N[C@@H](CCCNc1nccc(C(F)(F)F)n1)C(=O)Nc1nccs1)N(O)C=O | 98% (active) | -4% | 8 | 99% (active) | inactive | inactive | inactive | inactive |
| FC(F)(F)c1ccc2nc(-c3ccc(-c4ccc(CNCc5ccccc5)cc4)cc3)[nH]c2c1 | 96% (active) | 22% | -5 | 101% (active) | inactive | inactive | inactive | inactive |
| Cn1cc(Br)c(-c2cccc(Nc3ccnc4cc(-c5nccs5)ccc34)c2)n1 | 32% | 37% | -1 | 91% (active) | inactive | inactive | inactive | inactive |
| CCOc1ccc(-c2nonc2NC(=O)c2ccco2)cc1OCC | 77% (active) | 3% | -1 | 97% (active) | inactive | inactive | inactive | inactive |
| O=C(NCCCCCN1CCC(c2c[nH]c3ccccc23)CC1)Nc1ccc(Cl)cc1Cl | 15% | 71% (active) | -2 | 99% (active) | inactive | inactive | inactive | inactive |
| CC(C)(C)OC(=O)[C@H](CC(N)=O)NC(=O)c1ccc(-c2ccc(-c3nc4ccc(C(F)(F)F)cc4[nH]3)s2)cc1 | 88% (active) | 62% (active) | -2 | 94% (active) | inactive | inactive | inactive | inactive |
| Cc1cccc2[nH]c(-c3ccc(-c4cccc(CN5CCN(c6ccncc6)CC5)c4)s3)nc12 | 99% (active) | 48% | 6 | 101% (active) | inactive | inactive | inactive | inactive |
| COc1ccc(NC(=O)[C@H](Cc2ccccc2)Nc2cc(C)nc(NCCc3ccccc3)n2)cc1 | 83% (active) | 6% | -1 | 98% (active) | inactive | inactive | inactive | inactive |

| Compound | growth inhibition [1] | inhibition [2] | inhibition [3] [%] | growth inhibition [4] | outcome [5] | outcome [6] | outcome [7] | outcome [8] |
| --- | --- | --- | --- | --- | --- | --- | --- | --- |
| Cc1cc(NCc2ccccc2)nc2cc(O)ccc12 | 80% (active) | -7% | 6 | 98% (active) | inactive | inactive | inactive | inactive |
| Cc1cc(NC(=O)c2cccs2)ccc1OC1CCN(Cc2ccc(F)cc2)C1 (stereo not given) | 92% (active) | 0% | 0 | 95% (active) | inactive | inactive | inactive | inactive |
| O=C(Nc1ccc(-c2nc3ccccc3[nH]2)cc1)c1cccc([N+](=O)[O-])c1 | 56% (active) | 45% | -3 | 101% (active) | inactive | inactive | inactive | inactive |
| CSc1ccccc1NC(=S)NC1CCN(CCCCCNC(=O)/C=C/c2ccc(Cl)c(Cl)c2)CC1 | 27% | 19% | 4 | 98% (active) | inactive | inactive | inactive | inactive |
| CCN(CC)Cc1cc(NC(=O)c2ccccc2O)ccc1Oc1ccc(Cl)cc1 | 88% (active) | 32% | 3 | 98% (active) | inactive | inactive | inactive | inactive |
| Cc1cc(=O)c(-c2cccc(Oc3ccc(Cl)cc3)c2)c(C)[nH]1 | 95% (active) | -2% | -4 | 96% (active) | inactive | inactive | inactive | inactive |
| CCCC1N=C(N)N=C(N)N1c1ccc(C)cc1 (stereo not given) | 2% | 1% | -3 | 94% (active) | inactive | inactive | inactive | inactive |
| COc1cc2nc(N3CCC(CNC(=O)c4ccc(-c5ccc(C(=O)N(C)C)cc5OCCO)cc4)CC3)nc(N)c2cc1OC | 8% | -7% | -1 | 100% (active) | inactive | inactive | inactive | inactive |
| NC1=NC(=O)C(=Cc2cn(-c3ccccc3)nc2-c2cccc(S(=O)(=O)N3CCCC3)c2)S1 | 68% (active) | -4% | 3 | 85% (active) | inactive | inactive | inactive | inactive |
| CN(C(=O)/C=C/c1ccccc1F)C1CCN(CCCCCNC(=O)/C=C/c2ccc(Cl)c(Cl)c2)CC1 | 59% (active) | 73% (active) | -1 | 89% (active) | inactive | inactive | inactive | inactive |
| O=C(Nc1ccc([N+](=O)[O-])cc1O)Nc1ccccc1Oc1ccccc1 | 1% | 45% | -8 | 92% (active) | inactive | inactive | inactive | inactive |
| Cc1noc(C)c1-c1cccc(CNCc2ccc(-c3cccc(-c4nc5c(C)cccc5[nH]4)c3)cc2)c1 | 94% (active) | 24% | 7 | 101% (active) | inactive | inactive | inactive | inactive |
| COc1cc(OC)c(NC(=O)C2c3ccccc3C(=O)N(CC(C)C)C2c2cccs2)cc1Cl (stereo not given) | 100% (active) | 9% | -1 | 100% (active) | inactive | inactive | inactive | inactive |
| Cc1cccc2[nH]c(-c3ccc(-c4ccc(NC(=O)C5CCN(C)CC5)cc4)cc3)nc12 | 92% (active) | 28% | 1 | 100% (active) | inactive | inactive | inactive | inactive |
| c1cc(CN2CCN(c3ccncc3)CC2)cc(-c2ccc(-c3nc4ccccc4[nH]3)s2)c1 | 100% (active) | 59% (active) | -2 | 102% (active) | inactive | inactive | inactive | inactive |
| CS(=O)(=O)c1ccc(CNCc2ccc(-c3ccc(-c4nc5ccc(C(F)(F)F)cc5[nH]4)cc3)cc2)cc1 | 82% (active) | 26% | 3 | 101% (active) | inactive | inactive | inactive | inactive |
| Oc1ccc(-c2cc(-c3ccc(O)cc3)nc(-c3ccccc3)n2)cc1 | 97% (active) | 0% | -1 | 96% (active) | inactive | inactive | inactive | inactive |
| O=C(CN1CCN(C(=O)c2ccco2)CC1)Nc1ccccc1Br | 96% (active) | 15% | -4 | 97% (active) | inactive | inactive | inactive | inactive |
| Fc1cccc(COc2ccc(Nc3ncnc4sc(C#C[C@H]5CC[C@H](CN6CCOCC6)N5)cc34)cc2Cl)c1 | 23% | 16% | -10 | 92% (active) | inactive | inactive | inactive | inactive |
| CCCCOc1cc(CNCCCCCCNCc2cc(OCCCC)cc3ccccc23)c2ccccc2c1 | 92% (active) | 99% (active) | -5 | 101% (active) | inactive | inactive | inactive | inactive |
